From PubChem BioAssay (NCATS)
Records with an inconclusive call do not appear. Calls of active or inactive are those of the source. Calls follow the shape of the dose curve; as a rule, active = well fitted curve in the direction sought with a large enough effect; inconclusive = small, poorly fitted or top-dose-only effect, or another doubt; inactive = no such curve, though single readings can be large; an effect the other way counts as inactive or inconclusive.

Key:
[1] = J3T Cancer Cell Toxicity qHTS against the NCATS CANVASS Library (AID 1347371); settings: J3T dog glioma viability, ATP luminescence, 72 h; at 46.1 µM (top of the series)
Excerpt: Natural products and their derivatives continue to be wellsprings of nascent therapeutic potential. However, many laboratories have limited resources for biological evaluation, leaving their previously isolated or synthesized compounds largely or completely untested. To address this issue, the Canvass library of natural products was assembled (https://tripod.nih.gov/canvass), in collaboration with academic and industry researchers, for quantitative high-throughput screening (qHTS) across a diverse set of cell-based and biochemical assays. […] The library was formatted into 1536-well plates and evaluated in 50 qHTS (in an 11-pnt concentration series) bioassays with broad scope of disease-relevant mechanisms. The resulting data set from 50 different assays was then systematically analyzed to identify overall trends and specific natural products with interesting biological activities. […] This assay uses ATP (luminescence) content to measure the cytotoxiciy of compounds on J3T dog glioma cancer cell line. […]
Cancer Cell Toxicity qHTS protocol: for cell lines G06, J3T, and SDT. […] Luminescence signal was acquired via the ViewLux plate reader (PerkinElmer) using a clear emission filter, 2 sec exposure, and 1x binning settings.

[2] = biological target: Nuclear receptor subfamily 1 group I member 3 (Homo sapiens) (UniProt Q14994); assay: qHTS for Constitutive Androstane Receptor (CAR) Antagonist screened against the NCATS CANVASS Library (AID 1347372);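 also: cells stimulated with 50 nM CITCO agonist so inhibition reflects antagonism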
Method in brief: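 HepG2 cells stably carrying hCAR and a CYP2B6-2.2kb luciferase reporter were exposed to compounds plus 50 nM CITCO for 24hr at 37C. CAR activity was read by ONE-Glo luminescence, with viability measured first by CellTiter-Fluor.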

[3] = biological target: Nuclear receptor subfamily 1 group I member 3 (Homo sapiens) (UniProt Q14994); assay: qHTS for Constitutive Androstane Receptor (CAR) Agonist screened against the NCATS CANVASS Library (AID 1347373);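 also: every well also contained 1.5 µM PK11195 alongside the test compound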
Method in brief: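 HepG2 cells stably carrying hCAR and a CYP2B6-2.2kb luciferase reporter, treated 24hr at 37C with compounds plus 1.5uM PK11195; activation by ONE-Glo luminescence, viability by CellTiter-Fluor.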

[4] = qHTS for Hypoxia signaling pathway (HIF-1) antagonists against the NCATS CANVASS Library (AID 1347374);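 also: HRE-bla ME-180 cells stimulated with cobalt chloride to stabilize HIF-1alpha; nearly all actives have a fitted effect of over 60% in size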
Method in brief: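 HRE-bla ME-180 cells in medium with 0.5% dialyzed FBS received compounds (11-point series) plus CoCl2 (60 uM addition stock) for 17 hrs at 37C. Beta-lactamase activity read with CCF4 (405 nm ex, 460/530 nm em); CellTiter-Glo viability measured in same wells.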

[5] = qHTS for Hypoxia signaling pathway (HIF-1) agonists against the NCATS CANVASS Library (AID 1347375)
Method in brief: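 HRE-bla ME-180 cells (0.5% dialyzed FBS) were pre-incubated 5 hrs at 37C, then exposed to compounds in an 11-point series for 17 hrs. Read-out was CCF4-AM beta-lactamase FRET (460/530 nm emissions), with CellTiter-Glo viability in the same wells.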

[6] = 10-beta competent E. coli microbial cell viability qHTS against the NCATS CANVASS Library (AID 1347376)
Method in brief: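 10-beta competent E. coli (0.2 OD) were exposed overnight at 37C to compounds in an 11-point series. Viability was read as ATP-dependent BacTiter-Glo luminescence after 20 min at room temperature.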

[7] = qHTS for H2AX Agonists against the NCATS CANVASS Library (AID 1347378)
Method in brief: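 Phospho-H2AX (S139) in CHO-K1 lysates measured by HTRF, reported as 665/615 nm emission ratio after 24 hr antibody incubation at room temperature. Cells were first treated with a compound series for 3 hr at 37C (0.76% DMSO final).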

[8] = qHTS for Inflammasome Signaling Inhibitors: IL-1-beta AlphaLISA screen against the NCATS CANVASS Library (AID 1347379); settings: THP-1 LPS/ATP, IL-1B AlphaLISA secretion, 16 h; at 57.5 µM (top of the series);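 also: human THP-1 cells primed with LPS then triggered with ATP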
Method in brief: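 THP-1 cells pretreated 1 hr with compound (up to 57.5 uM final), then stimulated with LPS (250 ng/mL final) and ATP (1.25 mM final). Secreted IL-1B measured by AlphaLISA after 16 hr; glyburide as positive control.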

[9] = Inflammasome Signaling qHTS Counterscreen: IL-1-beta AlphaLISA counterscreen against the NCATS CANVASS Library (AID 1347381);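 also: cell-free check with purified IL-1β in medium and no THP-1 cells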
Method in brief: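 Cell-free interference check: compounds added to medium spiked with 4 pg purified IL-1β. Anti-IL-1β acceptor beads (6 ug/mL) with 0.6 nM biotinylated antibody added for 1 h at RT, then streptavidin donor beads (24 ug/mL) for 30 min in the dark. AlphaLISA read at 680/615 nm.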

[10] = Cytotoxicity qHTS for assessment of Hepg2 cells membrane integrity screened against the NCATS CANVASS Library (AID 1347387)
Method in brief: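 HepG2 cells (2000/well) attached overnight, then exposed 5 hr at 37C to compounds in an 11-point series (0.59 nM - 46 uM final). LDH release from damaged membranes read fluorometrically (CytoTox-ONE; 560/590 nm) after 10 min at room temperature.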

Measured: outcome

Chain of Nuclear receptor subfamily 1 group I member 3 (Homo sapiens) (Q14994 whole entry, looked up): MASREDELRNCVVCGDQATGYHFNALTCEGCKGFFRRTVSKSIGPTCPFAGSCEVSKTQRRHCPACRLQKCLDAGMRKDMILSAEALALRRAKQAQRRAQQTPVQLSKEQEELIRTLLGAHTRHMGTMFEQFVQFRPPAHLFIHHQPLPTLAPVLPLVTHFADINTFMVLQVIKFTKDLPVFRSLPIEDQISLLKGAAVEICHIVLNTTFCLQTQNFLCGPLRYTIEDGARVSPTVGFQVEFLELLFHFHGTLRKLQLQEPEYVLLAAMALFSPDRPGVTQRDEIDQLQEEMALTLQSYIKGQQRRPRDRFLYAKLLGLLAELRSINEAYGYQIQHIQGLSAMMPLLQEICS

NCC(O)c1ccc(O)cc1 (stereo not given)
inactive: all assays above
